In the supplement of paper PMC13380429:

Tested on: Vero E6 infected with SARS-CoV-2
Assay: inhibition of SARS-CoV-2 cytopathic effect; higher = more antiviral protection, active = above 15
Settings: 48 h

Row | Compound | inhibition of SARS-CoV-2 cytopathic effect (1 nM) | inhibition of SARS-CoV-2 cytopathic effect (8.33 nM) | inhibition of SARS-CoV-2 cytopathic effect (100 nM) | inhibition of SARS-CoV-2 cytopathic effect (833.33 nM) | inhibition of SARS-CoV-2 cytopathic effect (10000 nM)
1 | CCOC(=O)Nc1ccc(NCc2ccc(F)cc2)nc1N [flupirtine] | 0.67% (inactive) | 0.58% (inactive) | -1.4% (inactive) | 0.07% (inactive) | 1.37% (inactive)
2 | COc1ccccc1N1CCN(CCCCNC(=O)c2ccc(-c3ccc(C(C)=O)cc3)cc2)CC1 | -1.49% (inactive) | -3.1% (inactive) | -4.98% (inactive) | -6.69% (inactive) | -6.57% (inactive)
3 | C[C@@H](CN1CC(=O)NC(=O)C1)N1CC(=O)NC(=O)C1 [dexrazoxane] | 1.89% (inactive) | 2.78% (inactive) | 2.19% (inactive) | 3.16% (inactive) | -1.81% (inactive)
4 | O=C1/C(=C/c2ccccc2)C[C@@]2(O)[C@H]3Cc4ccc(O)c5c4[C@@]2(CCN3CC2CC2)[C@H]1O5 | -2.61% (inactive) | 0.97% (inactive) | 1.2% (inactive) | 8.78% (inactive) | -26.4% (inactive)
5 | CC(C)CNc1nc(-c2cccc3ncccc23)cn2c(-c3ccc(C(=O)NC4CC4)cc3)cnc12 | -3.61% (inactive) | -1.58% (inactive) | 1.09% (inactive) | -6.07% (inactive) | -3.69% (inactive)
6 | CCOc1nc2cccc(C(=O)O)c2n1Cc1ccc(-c2ccccc2-c2nnn[nH]2)cc1 [candesartan] | -1.63% (inactive) | -2.91% (inactive) | -3.25% (inactive) | -3.84% (inactive) | -1.38% (inactive)
7 | CC(C)N(CCCNC(=O)Nc1ccc(C(C)(C)C)cc1)C[C@H]1O[C@@H](n2ccc3c(N)ncnc32)[C@H](O)[C@@H]1O | 4.48% (inactive) | 2.04% (inactive) | 4.36% (inactive) | -0.49% (inactive) | 0.43% (inactive)
8 | CCCCC/C=C\C/C=C\C/C=C\C/C=C\CCCC(=O)Nc1ccc(O)cc1 | -2.34% (inactive) | -1.32% (inactive) | 3.11% (inactive) | 0.42% (inactive) | -4.16% (inactive)
9 | CC(=O)OC/C=C(C)/C=C/C=C(C)/C=C/C1=C(C)CCCC1(C)C [retinyl-acetate] | -1.78% (inactive) | 0.37% (inactive) | -0.15% (inactive) | 1.34% (inactive) | 0.15% (inactive)
10 | CC(CNS(=O)(=O)C(C)C)c1ccc(-c2ccc(C#N)cc2)cc1 (stereo not given) | -2% (inactive) | 0.02% (inactive) | 0.68% (inactive) | 0.84% (inactive) | 0.85% (inactive)
11 | O=C(CCCN1CCC2(CC1)C(=O)NCN2c1ccccc1)c1ccc(F)cc1 [spiperone] | 1.92% (inactive) | 1.62% (inactive) | 0.95% (inactive) | 9.61% (inactive) | 81.1% (active)
12 | O=C(O)CCCC[C@@H]1CCSS1 [thioctic-acid] | 0.04% (inactive) | -0.43% (inactive) | -1.56% (inactive) | 1.13% (inactive) | -3.32% (inactive)
13 | O=C(O)Cn1c(C(=O)Nc2nc(-c3ccccc3Cl)cs2)cc2ccccc21 | 0.3% (inactive) | -0.21% (inactive) | 0.61% (inactive) | -0.36% (inactive) | -0.66% (inactive)
14 | COCCCOc1cc(C[C@@H](C[C@H](N)[C@@H](O)C[C@H](C(=O)NCC(C)(C)C(N)=O)C(C)C)C(C)C)ccc1OC [aliskiren-hemifumarate] | 0.8% (inactive) | -0.18% (inactive) | -1.58% (inactive) | -0.63% (inactive) | -0.23% (inactive)
15 | C=C1C(=O)O[C@@H]2[C@H]3O[C@]3(C)CC/C=C(\C)CC[C@@H]12 [parthenolide-(alternate-stereo)] | 0.91% (inactive) | -1.19% (inactive) | -2.99% (inactive) | 2.8% (inactive) | 23.8% (active)
16 | CC(C)c1nc(CN(C)C(=O)N[C@H](C(=O)N[C@@H](Cc2ccccc2)C[C@H](O)[C@H](Cc2ccccc2)NC(=O)OCc2cncs2)C(C)C)cs1 [ritonavir] | 0.04% (inactive) | 0.25% (inactive) | -0.08% (inactive) | 3.37% (inactive) | 0.85% (inactive)
17 | O=C(OCC(O)CO)c1ccccc1Nc1ccnc2c(C(F)(F)F)cccc12 (stereo not given) [floctafenine] | 0.71% (inactive) | 6.76% (inactive) | 1.82% (inactive) | 3.08% (inactive) | 3.04% (inactive)
18 | S=C(NCCc1ccccn1)Nc1ccc(Br)cn1 [trovirdine] | 2% (inactive) | 2.79% (inactive) | 2.61% (inactive) | 1.44% (inactive) | 0.69% (inactive)
19 | CC(=O)Oc1cc(C(F)(F)F)ccc1C(=O)O [triflusal] | -0.9% (inactive) | -0.53% (inactive) | -1.38% (inactive) | 0.3% (inactive) | 4.74% (inactive)
20 | CCNC(=O)/C=C/c1cccc(Br)c1 [cinromide] | 0.47% (inactive) | 1.25% (inactive) | 0.09% (inactive) | 2.1% (inactive) | 1.33% (inactive)

Row | Compound | inhibition of SARS-CoV-2 cytopathic effect (1 nM) | inhibition of SARS-CoV-2 cytopathic effect (8.33 nM) | inhibition of SARS-CoV-2 cytopathic effect (100 nM) | inhibition of SARS-CoV-2 cytopathic effect (833.33 nM) | inhibition of SARS-CoV-2 cytopathic effect (10000 nM)
21 | CN(C)c1nc(N(C)C)nc(N(C)C)n1 [altretamine] | 2.31% (inactive) | -1.41% (inactive) | 0.54% (inactive) | -0.29% (inactive) | 2.53% (inactive)
22 | Nc1ccc(O)c(C(=O)O)c1 [mesalazine] | 1.06% (inactive) | -2.08% (inactive) | 1.03% (inactive) | -1.05% (inactive) | -2.08% (inactive)
23 | CC(C)(C)NCC(O)c1cc(Cl)c(N)c(C(F)(F)F)c1 (stereo not given) [mabuterol] | -0.03% (inactive) | -0.53% (inactive) | 3.86% (inactive) | -1.18% (inactive) | -0.72% (inactive)
24 | CC(C)c1ccc(NC(=O)Cn2cnc3c2c(=O)n(C)c(=O)n3C)cc1 | -0.13% (inactive) | 1.6% (inactive) | 1.39% (inactive) | 2.45% (inactive) | 3.83% (inactive)
25 | C=Cc1c(C)c2cc3nc(c(CC(=O)O)c4[n-]c(cc5nc(cc1[n-]2)C(C)=C5CC)c(C)c4C(=O)O)[C@@H](CCC(=O)O)[C@@H]3C.[Cu+2] [chlorophyllin-copper] | -0.37% (inactive) | 2.9% (inactive) | -1.68% (inactive) | -0.25% (inactive) | -2.81% (inactive)
26 | CC(N)CCCC(C)(C)O (stereo not given) [heptaminol] | 0.22% (inactive) | 3.55% (inactive) | 2.95% (inactive) | -3.4% (inactive) | 0.76% (inactive)
27 | COc1ccccc1NC(=O)OCC1CCN(C(=O)OC(C)(C)C)CC1 | 0.55% (inactive) | -0.78% (inactive) | 1.48% (inactive) | -0.14% (inactive) | 0.81% (inactive)
28 | CCn1cnc2c(Nc3cccc(Cl)c3)nc(N[C@@H]3CCCC[C@@H]3N)nc21 | -1.22% (inactive) | 0.37% (inactive) | 2.67% (inactive) | 3.13% (inactive) | -29.1% (inactive)
29 | NS(=O)(=O)c1ccc(NC(=O)Nc2ccc(F)cc2)cc1 | 1% (inactive) | -1.24% (inactive) | 0.78% (inactive) | -1.65% (inactive) | -0.78% (inactive)
30 | COc1ccc(-c2ccc3cc(C(=O)O)ccc3c2)cc1C12CC3CC(CC(C3)C1)C2 [adapalene] | -0.05% (inactive) | -0.29% (inactive) | 2.4% (inactive) | 2.31% (inactive) | 3.12% (inactive)
31 | CCOc1cc2ncc(C#N)c(Nc3ccc(F)c(Cl)c3)c2cc1NC(=O)/C=C/CN(C)C [pelitinib] | -2.05% (inactive) | -5.13% (inactive) | -7.91% (inactive) | -5.27% (inactive) | 2.95% (inactive)
32 | COC(=O)C1=C(C)NC(C)=C(C(=O)O[C@H]2CCN(Cc3ccccc3)C2)[C@H]1c1cccc([N+](=O)[O-])c1 [barnidipine] | 2.33% (inactive) | 1.62% (inactive) | 1.31% (inactive) | 3.84% (inactive) | -0.56% (inactive)
33 | Cc1cccc(C(=O)NCN2CCN(c3ccccc3C#N)CC2)c1 | -2.23% (inactive) | 0.9% (inactive) | -0.16% (inactive) | 0.2% (inactive) | 0.79% (inactive)
34 | NS(=O)(=O)c1cc(Cl)c(Cl)c(S(N)(=O)=O)c1 [diclofenamide] | -2.99% (inactive) | -2.1% (inactive) | -3.44% (inactive) | 0.21% (inactive) | -2.7% (inactive)
35 | CCN1CCN(Cc2ccc(C(=O)Nc3ccc(C)c(Oc4ccc5c(c4)CC(=O)N5)c3)cc2C(F)(F)F)CC1 | -1.15% (inactive) | -1.24% (inactive) | 1.47% (inactive) | 3.18% (inactive) | 56% (active)
36 | COc1cc2c(cc1OC)C(=O)C(CC1CCN(Cc3ccccc3)CC1)C2 (stereo not given) [donepezil] | -2.44% (inactive) | -3.45% (inactive) | -1.84% (inactive) | -1.28% (inactive) | -8.45% (inactive)
37 | CCN1CCN(c2ccc(C(C)(C)NC(=O)c3cc4[nH]c5ccccc5c(=O)c4cc3F)cn2)CC1 | 0.53% (inactive) | -0.52% (inactive) | 3.59% (inactive) | 2.28% (inactive) | 26.8% (active)
38 | CC(C)c1c(NC(=O)Nc2ccc(Cl)cc2)c(=O)n(-c2ccccc2)n1C | 0.15% (inactive) | 0.39% (inactive) | 0.07% (inactive) | -1.16% (inactive) | -0.11% (inactive)
39 | CCC(=O)c1cc(-c2ccc(Cl)cc2)n(-c2ccc(S(N)(=O)=O)cc2)c1C | -0.96% (inactive) | -3.03% (inactive) | 0.71% (inactive) | -1.12% (inactive) | 3.3% (inactive)
40 | O=C(O)P(=O)(O)O [foscarnet] | 3.44% (inactive) | 3.89% (inactive) | 2.56% (inactive) | 0.33% (inactive) | 0.71% (inactive)
